From PubChem BioAssay AID1159580 (chemical genetic matrix, 2015)
Several values for one entry are separate records, joined by “and”; a condition that tells them apart may be missing. Identical values can stand only once. Among all 5,500 compounds or so, about 2,000 (36%) were called active. Not shown: some 18% with an inconclusive outcome. Cut-off read from the data, not from the text of the source: active = normalized growth mostly below about 0.91 (no sharp cut-off); inconclusive = no clear call, values can overlap the other calls; inactive = mostly above about 0.92. This is one part of the list.

Experiment: chemical genetic growth profiling, strain panel (AID 1159580);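 note: tested at 20 µM; growth read once vehicle control cultures reached saturation at 30 °C; 1 = growth at the plate median or of vehicle wells; lower values mean less growth of the strain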
Conditions: S. cerevisiae deletion strains, growth OD

Measured: normalized growth

O=c1[nH]cnc2nc[nH]c12
inactive: locus YAL021C, strain ccr4, stronger effect = lower value 1.04 | locus YAL026C, strain drs2, stronger effect = lower value 1.02 | locus YAL030W, strain snc1, stronger effect = lower value 1.03 | locus YBL061C, strain skt5, stronger effect = lower value 1.02 | locus YBR009C, strain hhf1, stronger effect = lower value 1.01 | locus YBR021W, strain FUR4, stronger effect = lower value 0.972 | locus YBR023C, strain chs3, stronger effect = lower value 1.01 | locus YBR171W, strain sec66, stronger effect = lower value 1.04 | locus YBR229C, strain ROT2, stronger effect = lower value 0.992 | locus YBR231C, strain swc5, stronger effect = lower value 1.02 | locus YBR279W, strain paf1, stronger effect = lower value 1.01 | locus YCL011C, strain gbp2, stronger effect = lower value 1.03 | locus YCL016C, strain dcc1, stronger effect = lower value 1.01 | locus YCL029C, strain bik1, stronger effect = lower value 0.977 | locus YCL061C, strain MRC1, stronger effect = lower value 1.01 | locus YCL069W, strain vba3, stronger effect = lower value 1.01 | locus YCR088W, strain abp1, stronger effect = lower value 1.02 | locus YDL005C, strain med2, stronger effect = lower value 1.02 | locus YDL035C, strain GPR1, stronger effect = lower value 1.01 | locus YDL040C, strain nat1, stronger effect = lower value 1 | locus YDL074C, strain BRE1, stronger effect = lower value 0.986 | locus YDL101C, strain DUN1, stronger effect = lower value 0.999 | locus YDL134C, strain PPH21, stronger effect = lower value 1 | locus YDL185W, strain tfp1, stronger effect = lower value 0.979 | locus YDL192W, strain arf1, stronger effect = lower value 0.994 | locus YDR001C, strain nth1, stronger effect = lower value 1.01 | locus YDR069C, strain doa4, stronger effect = lower value 1.04 | locus YDR101C, strain arx1, stronger effect = lower value 0.973 | locus YDR137W, strain rgp1, stronger effect = lower value 1.07 | locus YDR150W, strain NUM1, stronger effect = lower value 1 | locus YDR159W, strain sac3, stronger effect = lower value 1.03 | locus YDR162C, strain NBP2, stronger effect = lower value 1.04 | locus YDR195W, strain ref2 1.01 | locus YDR297W, strain sur2, stronger effect = lower value 1.04 | locus YDR318W, strain mcm21, stronger effect = lower value 0.984 | locus YDR334W, strain swr1, stronger effect = lower value 1.03 | locus YDR335W, strain msn5, stronger effect = lower value 1.02 | locus YDR388W, stronger effect = lower value 0.983 | locus YDR392W, strain spt3, stronger effect = lower value 1.01 | locus YDR502C, strain sam2, stronger effect = lower value 1 | locus YEL003W, strain gim4, stronger effect = lower value 1.01 | locus YEL037C, strain rad23, stronger effect = lower value 1.01 | locus YEL061C, strain CIN8 (second series), stronger effect = lower value 1.02 | locus YEL061C, strain CIN8, stronger effect = lower value 1 | locus YER015W, strain faa2, stronger effect = lower value 1.01 | locus YER016W, strain bim1, stronger effect = lower value 1.02 | locus YER110C, stronger effect = lower value 0.969 | locus YER111C, strain swi4, stronger effect = lower value 1.02 | locus YER155C, strain BEM2 (second series), stronger effect = lower value 1.02 | locus YER155C, strain BEM2, stronger effect = lower value 0.992 | locus YER167W, strain BCK2, stronger effect = lower value 0.982 | locus YFR010W, strain ubp6, stronger effect = lower value 1.03 | locus YGL078C, strain dbp3, stronger effect = lower value 0.986 | locus YGL086W, strain mad1, stronger effect = lower value 0.955 | locus YGL167C, strain pmr1, stronger effect = lower value 1.02 | locus YGL173C, strain kem1, stronger effect = lower value 1.03 | locus YGL227W, strain vid30, stronger effect = lower value 1.01 | locus YGL240W, strain doc1, stronger effect = lower value 1.01 | locus YGL248W, strain PDE1, stronger effect = lower value 1.01 | locus YGL253W, strain hxk2, stronger effect = lower value 1.02 | locus YGR135W, strain pre9, stronger effect = lower value 1.01 | locus YGR252W, strain gcn5, stronger effect = lower value 1.09 | locus YHR013C, strain ard1, stronger effect = lower value 1.05 | locus YHR027C, strain rpn1, stronger effect = lower value 1.01 | locus YHR030C, strain SLT2, stronger effect = lower value 0.989 and 1.05 | locus YHR079C, strain IRE1 (second series), stronger effect = lower value 0.975 | locus YHR079C, strain IRE1, stronger effect = lower value 1.02 | locus YHR094C, strain hxt1, stronger effect = lower value 0.974 | locus YHR129C, strain ARP1, stronger effect = lower value 0.996 | locus YHR142W, strain chs7, stronger effect = lower value 1.02 | locus YHR200W, strain rpn10, stronger effect = lower value 0.998 | locus YIL066C, strain RNR3, stronger effect = lower value 0.998 | locus YIL073C, strain SPO22, stronger effect = lower value 0.963 | locus YIL125W, strain kgd1, stronger effect = lower value 0.972 | locus YIR030C, strain dcg1, stronger effect = lower value 0.989 | locus YJL092W, strain hpr5, stronger effect = lower value 1.02 | locus YJL095W, strain BCK1 (second series), stronger effect = lower value 1.01 | locus YJL095W, strain BCK1, stronger effect = lower value 1.02 and 1.01 | locus YJL115W, strain asf1, stronger effect = lower value 1.02 | locus YJL129C, strain trk1, stronger effect = lower value 1.03 | locus YJL134W, strain LCB3, stronger effect = lower value 0.994 | locus YJL154C, strain vps35, stronger effect = lower value 1.02 | locus YJL164C, strain tpk1, stronger effect = lower value 1.01 | locus YJL166W, strain qcr8, stronger effect = lower value 1.01 | locus YJL168C, strain set2, stronger effect = lower value 0.977 | locus YJL187C, strain SWE1 (second series), stronger effect = lower value 1.01 | locus YJL187C, strain SWE1, stronger effect = lower value 1.02 | locus YJR043C, strain POL32, stronger effect = lower value 1.03
